Only some compounds are listed: those with a hit (about 3.7% of all), similar ones and a draw of the others.
ATXN viability: reduces viability in counter-screen for ATXN expression inhibitors; S2 cells (HEK-293 line with an ATXN2-luciferase reporter) viability, CellTiter-Fluor protease fluorescence, 24 h; Potency, µM (top dose mostly 56.7 µM), most hits filed as cytotoxic; 400,000 compounds, 0.49% hits; AID 651635; note: nearly all actives have a fitted effect of over 40% in size
HepG2 viability: kills HepG2 cells in TGF-b inhibitor counter-screen | AID 588856 | 410,000 compounds, 0.76% hits | HepG2 CAGA-GFP viability, ATP luminescence, 18 h | Potency, µM (doses to about 46.1 µM), inactives show at the top dose activity change, negative = cytotoxicity, usual class: cytotoxic
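CellTiter-Glo luminescence gave cytotoxicity after 18 hours at 37 degrees C. The cells were HepG2 CAGA-GFP in 1% FBS DMEM, stimulated with 500 pg/mL TGF-beta after compound addition. %Activity was normalised to no-cell wells (complete cell-killing) and DMSO (no toxicity), and curves were fitted and classified.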
ATXN2 expr inh: inhibitors of ATXN2 expression; HEK-293 ATXN2-luciferase reporter, luminescence, 24 h; Potency, µM (series often up to 57 µM), for inactives: at the top dose activity change, negative = inhibition, actives largely listed as inhibitors; 360,000 compounds, 0.72% hits; AID 1745845; note: % is set by controls: 0 for no effect and ±100 for the full control effect; nearly all actives have a fitted effect of over 55% in size
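ATXN2-luciferase reporter cells (luciferase flanked by upstream and downstream ATXN2 gene portions) were treated 24 h at 37 °C with compounds at up to 57 uM. SteadyGlo luminescence gave expression; GF-AFC fluorescence gave viability.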
TGFb SMAD3 inh: inhibitors of TGF-b signaling. HepG2 CAGA-GFP TGF-b/SMAD3 reporter, GFP fluorescence, 18 h; TGF-beta stimulated, 500 pg/mL final. Potency, µM (top dose mostly 46.1 µM), inactives show at the highest dose activity, negative = inhibition, usual class: inhibitors. 410,000 compounds, 1.2% hits; note: % is set by controls: 0 for no effect and ±100 for the full control effect; nearly all actives have a fitted effect of over 65% in size
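HEPG2 CAGA-GFP reporter cells (1000/well, DMEM with 1% FBS) received compounds, then recombinant TGF-beta at 500 pg/mL final for 18 hours at 37 degrees C. Per-cell GFP summed per well was normalised to unstimulated and stimulated DMSO controls before curve fitting.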
GLP-1R agonist: agonists of human GLP-1 receptor | P43220 | HEK293 GLP-1R CRE-luciferase, luminescence, 4-6 h; cells express a hypersensitive GLP-1R form | Potency, µM (titrated, usually from 45.6 µM), without a hit: top-dose activation, usual class: activators | 380,000 compounds, 0.007% hits | AID 624172; note: % of control where 0% means no effect
Target sequence (P43220 whole entry, looked up): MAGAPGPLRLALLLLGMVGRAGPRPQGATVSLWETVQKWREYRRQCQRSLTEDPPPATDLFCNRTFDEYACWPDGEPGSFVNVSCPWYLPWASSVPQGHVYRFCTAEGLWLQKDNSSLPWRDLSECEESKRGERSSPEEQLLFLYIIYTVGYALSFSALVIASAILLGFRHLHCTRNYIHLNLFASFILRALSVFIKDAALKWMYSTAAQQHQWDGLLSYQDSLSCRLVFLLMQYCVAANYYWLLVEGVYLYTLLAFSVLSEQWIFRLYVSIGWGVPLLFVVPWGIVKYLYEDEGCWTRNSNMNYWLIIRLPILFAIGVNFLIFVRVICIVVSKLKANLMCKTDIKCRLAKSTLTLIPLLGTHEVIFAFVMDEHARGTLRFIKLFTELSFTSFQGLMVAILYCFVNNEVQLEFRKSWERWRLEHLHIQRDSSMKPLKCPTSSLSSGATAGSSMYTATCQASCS
GLP-1R inv ag: GLP-1 receptor (human) inverse agonism. P43220. HEK293 GLP-1R CRE-luciferase, luminescence, 24 h; GLP-1R form is constitutively active. Potency, µM (doses to about 38.3 µM), for inactives: top-dose activity change, negative = inhibition, actives largely listed as inhibitors. 410,000 compounds, 1.6% hits; note: % is set by controls: 0 for no effect and ±100 for the full control effect; nearly all actives have a fitted effect of over 55% in size
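Readout was luciferase luminescence, measured 12 min after detection reagent at room temperature. Beforehand, GLP-1R reporter HEK293 cells had sat 12 h, then received compounds for 24 hr at 37 deg C.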
* hit, by the source's call; i = inactive; ? = inconclusive; · = no result shown; [ ] = another dose, or the depositor's remark. Calls come from the whole dose curve; as a rule, active = well fitted curve in the direction sought with a large enough effect; inconclusive = small, poorly fitted or top-dose-only effect, or another doubt; inactive = no such curve, though single readings can be large; an effect the other way counts as inactive or inconclusive. Potency is the fitted concentration of half-maximal effect.

SMILES	ATXN viability	HepG2 viability	ATXN2 expr inh	TGFb SMAD3 inh	GLP-1R agonist	GLP-1R inv ag
COc1cccc(/C=C/C2=CC(C)(C)NC(=S)N2)c1	i	12.6µM*	3.8%	-13.8%	5.9%	?
Cc1ccc(S(=O)(=O)n2cnc3cc([N+](=O)[O-])ccc32)cc1C	i	-20.5%	0.5%	-16.1%	0.1%	6.5%
OC(CNCCC1C=Nc2ccccc21)Cn1c2ccc(Cl)cc2c2cc(Cl)ccc21 (stereo not given)	·	-95.5%	31.6µM*	?	-20.5%	?
COCCn1c(COc2ccc(C)cc2)nc2ccccc21	i	-18.4%	43.6%	?	7.5%	?
Cc1ccc(-c2csc(=Nc3ccccc3)n2CCCO)cc1	?	-67.6%	?	7.08µM*	·	?
CCCCN(C)CCNC(=O)c1cc2c(-c3ccccc3F)nn(C)c2s1	?	-20.1%	-27.4%	10.9%	-0.2%	10µM*
COC(c1ccccc1)c1nnc(CCC(=O)N(C)CCCC2CCCC2)o1 (stereo not given)	?	-21.3%	17.6%[11.3 µM]	-17.8%	11.8%	10µM*
CCC(C)[C@@H](NC(=O)OC(C)(C)C)c1nnc(S(=O)(=O)Cc2cccc(C)c2)o1 (stereo not given in full)	·	-101.2%	?	8.91µM*	-30.6%	?
CC(C)c1ccc(NC(=O)c2cc(S(=O)(=O)NC3CCCCC3)ccc2F)cc1	?	12.6µM*	?	?	·	?
CCOC(=O)/C(=N\Nc1cc(Cl)ccc1Cl)N1CC(C)OC(C)C1 (stereo not given)	i	-9.8%	·	-0.6%	2.9%	0.7%
COc1cccc(C2(CC(=O)N3CCC(c4nc5ccc(F)cc5[nH]4)CC3)CC(=O)N(C)C2=O)c1 (stereo not given)	i	·	·	·	·	·
c1cc2c(cc1Cc1cncc(Cc3ccc4c(c3)OCO4)c1)OCO2	·	5.7%	·	21.8%	·	·
CCCc1c(C(=O)N/N=C(\C)c2ccccn2)nnn1-c1nonc1N	i	10µM*	·	-1.3%	-3.6%	?
O=S(=O)(c1ccccc1)N1CCN(c2ccnc3cc(Cl)ccc23)CC1	?	-30.1%	12.6µM*	?	11.3%	?
CCNc1nc(C#N)nc(N2CCOCC2)n1	·	-22.1%	·	0.2%	·	·
CC1=C(C(=O)N(C)C)CC(CC(=O)NC(c2ccccc2)c2ccccc2)C(=O)N1Cc1ccc(C(C)(C)C)cc1 (stereo not given)	?	-4.7%	?	?	1.8%	?
O=C(COc1ccc2ccccc2c1Br)N1CCCCC1	i	-8.6%	59.6%	-16.3%	9.2%	10µM*
COc1ccc(C(=O)Oc2c(Sc3ccc(C)cc3)c(C)nn2C(C)(C)C)c(OC)c1	i	-68.8%	-13.0%	?	·	?
Cc1ccc(Cn2ccnc2SCC(=O)Nc2nc3ccccc3s2)cc1	·	-33.0%	·	11.2µM*	·	1.1%
Cc1cnc(-n2ncc(C(=O)NC(C)(C)CO)c2-c2cccs2)nc1-c1ccc(F)cc1	i	·	·	·	·	·
COc1ccc([C@H]2CC(=O)C=C(c3ccc(SC)cc3)C2)cc1OC	i	1.8%	4.2%	?	6.6%	5.1%
COc1ccc(NC(=O)C(=O)NCC(c2ccco2)N2CCc3ccccc3C2)cc1OC (stereo not given)	i	-23.3%	-4.3%	2.51µM*	2.7%	?
CCOc1ccc(NC(=O)CN(C)C(=O)CCCOc2ccc(Br)cc2)cc1OCC	i	-2.0%	-1.5%	-2.2%	7.6%	10µM*
Oc1ccc(/C=N/Nc2ccnc3cc(Cl)ccc23)cc1O	31.6µM*	-41.2%	?	?	-0.4%	-24.2%
O=C(Nc1ccc(NC(=O)c2cccs2)cc1)c1ccc(Cl)cc1	i	-33.8%	5.3%	-8.9%	·	5.4%
SMILES	ATXN viability	HepG2 viability	ATXN2 expr inh	TGFb SMAD3 inh	GLP-1R agonist	GLP-1R inv ag
CCc1ccc(NC(=O)CN2CCCN(S(=O)(=O)c3ccc(F)cc3)CC2)cc1	i	-5.3%	-11.7%	0.8%	5.4%	5.01µM*
COC(=O)c1cc2oc3ccccc3c2n1Cc1nc(-c2ccccc2Cl)oc1C	i	-13.8%	-9.5%	-0.9%	·	3.4%
Cc1ccc(C(=O)N2CCOc3ccc(CN4CCN(Cc5ccccn5)CC4)cc3C2)cc1	i	·	·	·	·	·
Cn1c2ccccc2c2cc(C(=O)N3CCOc4ccc(C(C)(O)CCn5cccn5)cc4C3)ccc21 (stereo not given)	i	·	·	·	·	·
Cc1cn2c(=O)cc(COC(=O)c3ccc(NC(=O)COc4ccc(C)c(C)c4)cc3)nc2s1	·	4.0%	·	24.7%	·	10.5%
COc1ccc(C(=O)C(CN2CCOCC2)c2ccccc2)cc1 (stereo not given)	17.8µM*	-89.1%	?	?	-15.0%	0.0%
CC(C)N(Cc1ccccc1)C(=O)c1cc2ccc3cccnc3c2[nH]1	·	-37.9%	·	11.2µM*	·	?
O=[N+]([O-])c1ccc(COc2ccc(-c3[nH]ncc3-c3ccc(Cl)cc3)c(O)c2)cc1	?	-86.8%	?	?	-19.8%	?
O=C(Nc1ccc2nc3n(c(=O)c2c1)CCCC3)c1cc([N+](=O)[O-])ccc1F	·	-59.9%	25.1µM*	?	-22.8%	?
O=C(C(Cc1ccccc1)n1cccc1)N1CCN(c2cccc(Cl)c2)CC1 (stereo not given)	i	-19.8%	-5.2%	-27.6%	-1.8%	11.2µM*
Cc1cc2c(cc1C)N[C@]1(C[C@H]3CCCC(=O)N4CC[C@@H](C1)[C@@H]34)C(=Nc1ccccc1C)N2	·	10.5%	·	1.2%	·	·
CCCCNc1c(-c2cccc(-c3cc(C(C)=O)cs3)c2)nc2ccc(C)cn12	15.8µM*	17.8µM*	?	?	-14.1%	?
Cc1ccc2nc(CNC(=O)c3cc(NC(=O)c4ccccc4)cc4ncn(C5CCCC5)c34)cn2c1	i	·	·	·	·	·
COc1ccc(F)cc1-c1cc(NC=O)c2ncc(-c3cccc(C(=O)N(C)C)c3)n2c1	?	-27.7%	25.1µM*	-4.9%	20.5%	?
CC(C)C[C@@H](COc1ccccc1)N1CCN(CCc2ccccc2)CCC1=O	?	-21.3%	-3.3%	?	11.3%	?
COc1cc(=O)n2c(c1C(=O)N1CCc3ccccc3C1)CCN(Cc1ccc(CO)o1)CC2	i	·	·	·	·	·
O=C(CCc1ccccc1)NC(NC(=S)Nc1ccc(Cl)cc1)C(Cl)(Cl)Cl (stereo not given)	·	-95.4%	31.6µM*	-3.3%	-22.8%	?
Cc1ccc(NC(=S)c2nc3ccccc3[nH]2)c(C)c1	i	-23.5%	82.1%	-18.6%	-0.3%	?
COc1cccc(C2C(C(=O)Nc3ccc(Cl)cc3)=C(C)Nc3c(C(=O)Nc4ccccc4)cnn32)c1OC (stereo not given)	i	-8.5%	-13.3%	-15.5%	·	?

Source: PubChem BioAssay (National Center for Advancing Translational Sciences (NCATS))
